The source of these data is PubChem BioAssay AID2284153 (EPA ToxCast).

The source made the active and inactive calls. How the source made its calls: active means hit-call score of the fitted dose curve at least 0.9, where 1 is the maximum; inactive means score below 0.9.

The target of this experiment is Muscarinic acetylcholine receptor M1 (Homo sapiens) (UniProt P11229). Description: ERF_FR_GPCR_hCHRM1: Eurofins (ERF) G Protein-Coupled Receptor (GPCR) Radioligand Binding LeadHunter Assay for human Muscarinic Acetylcholine Receptor M1 Antagonism, conducted at France lab site. Here is the method: ERF_FR_GPCR_hCHRM1 is a biochemical, single-readout assay that uses extracted gene-proteins in a cell-free assay. Measurements were taken 1 hour after chemical dosing in a 96-well plate. See M1 Human Acetylcholine (Muscarinic) GPCR Binding (Antagonist Radioligand) Assay, Cerep.ERF_FR_GPCR_hCHRM1 is an assay component calculated from the ERF_FR_GPCR_hCHRM1 assay. It is designed to measure radioligand binding using a type of binding reporter as detected by scintillation counting with radiometry technology.Data from the assay component ERF_FR_GPCR_hCHRM1 was analyzed at the assay endpoint, ERF_FR_GPCR_hCHRM1, in the positive analysis fitting direction relative to DMSO as the negative control and baseline of activity. Using a type of binding reporter, loss-of-signal activity can be used to understand changes in binding as they relate to gene CHRM1. To generalize the intended target to other relatable targets, this assay endpoint is annotated to the gpcr intended target family, where the subfamily is acetylcholine (Muscarinic).
Muscarinic acetylcholine receptor M1 (Homo sapiens), sequence (P11229 whole entry, looked up): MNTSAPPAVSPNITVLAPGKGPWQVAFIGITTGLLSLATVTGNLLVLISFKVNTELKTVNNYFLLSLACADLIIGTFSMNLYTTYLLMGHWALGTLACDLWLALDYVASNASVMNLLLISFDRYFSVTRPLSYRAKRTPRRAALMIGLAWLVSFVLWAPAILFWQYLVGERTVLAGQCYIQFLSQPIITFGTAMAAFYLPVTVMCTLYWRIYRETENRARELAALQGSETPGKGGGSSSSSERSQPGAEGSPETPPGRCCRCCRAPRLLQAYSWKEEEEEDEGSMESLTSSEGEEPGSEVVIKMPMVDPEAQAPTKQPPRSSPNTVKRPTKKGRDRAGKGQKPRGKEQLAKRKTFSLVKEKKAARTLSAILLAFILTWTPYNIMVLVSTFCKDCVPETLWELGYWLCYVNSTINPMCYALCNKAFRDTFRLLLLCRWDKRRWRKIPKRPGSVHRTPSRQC
Human cells are incubated for 60 minutes at room temprature with [3H]pirenzepine ligand (2 nM) and pirenzepine as control inhibitor.Test Sample Requirements: Minimum for 1) Screen: 60 ul of 10 mM stock -OR- 1 mg (pre-weighed) for 10 uM final testing. 2) Dose Response: 90 ul of 10 mM stock -OR- 1 mg (pre-weighed) for a top concentration at 10 uM.
As a reminder, the AC50 is the concentration at which the activity in the assay is half-maximal. As to `O=C(/C=C/c1ccc(O)cc1)CC(=O)/C=C/c1ccc(O)cc1`, the AC50 is 5 µM (active).
